The structures appear in SMILES notation. Records with an inconclusive call do not appear. The source made the active and inactive calls. Calls come from the whole dose curve; as a rule, active = well fitted cell-killing curve with a large enough effect; inconclusive = small, poorly fitted or top-dose-only effect, or effect the other way; inactive = no such curve, though single readings can be large or run the other way.
% is set by controls: 0 for no effect and ±100 for the full control effect; potency is the fitted concentration of half-maximal effect.

For the assay, the system named is CASKI. Description: Confirmatory qHTS for gynecologic anti-cancer compounds from libraries of approved drugs and bioactive compounds. Note: nearly all actives have a fitted effect of over 55% in size. The following applies: gynecologic cancer cell panel viability, ATPlite luminescence, 48 h; series mostly up to 57.6 µM; activity change, negative = viability loss: at the top concentration. The method in brief: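 ATP-based luminescent viability (ATPlite) after 48 h drug treatment at 37 °C, 5% CO2, across 57.5 uM–0.977 nM in 1:3 steps. Cells seeded at 1,000 per well 16 h beforehand; IC50 values computed, HEK 293T as selectivity control.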
`CC(C)CC(=O)Nc1n[nH]c2c1CN(C(=O)C1CCN(C)CC1)C2(C)C`: the Potency was 3.43 µM (active).

As for `O=C(/C=C/c1cccc(S(=O)(=O)Nc2ccccc2)c1)NO`, the Potency is 4.73 µM (active).

Take `CCN1C[C@H](C)n2c(c(O)c3c(=O)n(Cc4ccc(F)c(Cl)c4)nc(C(=O)NC)c32)C1=O`: the “activity change, negative = viability loss” value was 13.6% (inactive).

As for `Nc1cccc(-c2cc3c(Oc4cccc(O)c4)ncnc3[nH]2)c1`, the Potency was 7.69 µM (active).

With `CN(C)c1ccc(-c2nc3ncc(Cl)c(N4CCN(CC(=O)Nc5nccs5)CC4)c3[nH]2)cc1`, the “activity change, negative = viability loss” value is -25.2% [at 19.5 µM] (inactive).

In the case of `CC(C)[C@@H](CS(=O)(=O)C(C)C)N1C(=O)[C@@](C)(CC(=O)O)C[C@H](c2cccc(Cl)c2)[C@H]1c1ccc(Cl)cc1`, the “activity change, negative = viability loss” value is 10.2% (inactive).

As to `COc1ccc(CCC(=O)c2c(O)cc(O[C@@H]3O[C@H](CO)[C@@H](O)[C@H](O)[C@H]3O[C@@H]3O[C@@H](C)[C@H](O)[C@@H](O)[C@H]3O)cc2O)cc1O`, the “activity change, negative = viability loss” value was 6.84% (inactive).

In the case of `Fc1cc(-c2cccc3ncc(-c4cnn(C5CCNCC5)c4)nc23)cc(F)c1CN1CCOCC1`, the Potency was 34.3 µM (active).

Turning to `CCN(CC)CCNC(=O)c1c(C)[nH]c(/C=C2\C(=O)Nc3ccc(F)cc32)c1C`, the Potency was 56.2 µM (active).

With `CCc1c2c(nc3ccc(OC(=O)N4CCC(N5CCCCC5)CC4)cc13)-c1cc3c(c(=O)n1C2)COC(=O)[C@]3(O)CC`, the Potency was 19.3 µM (active).

For `Cc1cc(Nc2nc(N[C@@H](C)c3ccc(F)cc3)c(C#N)cc2F)n[nH]1`, the Potency is 13.7 µM (active).

As for `CC[C@@]1(O)C(=O)OCc2c1cc1n(c2=O)Cc2c-1nc1ccccc1c2/C=N/OC(C)(C)C`, the Potency is 0.153 µM (active).

In the case of `CC[C@]1(O)C[C@H]2CN(CCc3c([nH]c4ccccc34)[C@@](C(=O)OC)(c3cc4c(cc3OC)N(C=O)[C@H]3[C@@](O)(C(=O)OC)[C@H](OC(C)=O)[C@]5(CC)C=CCN6CC[C@]43[C@@H]65)C2)C1`, the “activity change, negative = viability loss” value was -0.871% (inactive).

Take `CCOC(=O)C1=C(C)NC2=C(C(=O)CC(C)(C)C2)C1c1ccc(-c2ccccc2)cc1` (centres undefined): the “activity change, negative = viability loss” value was -23.5% (inactive).

Regarding `CC(=O)NCC(=O)N1C2CCC1c1cc(Nc3ncc(C(F)(F)F)c(NC4CCC4)n3)ccc12` (centres undefined), the Potency is 9.68 µM (active).

Regarding `Cc1cc(C2CCCCC2)n(O)c(=O)c1`, the Potency is 3.96 µM (active).

With `C[C@]12CCC(=O)C=C1CC[C@@H]1[C@@H]2[C@@H](O)C[C@@]2(C)[C@H]1CC[C@]2(O)C(=O)CO`, the “activity change, negative = viability loss” value was 21.2% (inactive).

In the case of `CN(C)C1CCN(C(=O)c2ccc(NC(=O)Nc3nc(N4CCOCC4)nc(N4CCOCC4)n3)cc2)CC1`, the Potency is 0.273 µM (active).

With `O=C(Nc1cn[nH]c1-c1nc2ccc(CN3CCOCC3)cc2[nH]1)NC1CC1`, the Potency was 2.73 µM (active).

Turning to `C=CC(=O)Nc1cc2c(Nc3ccc(F)c(Cl)c3)ncnc2cc1OCCCN1CCOCC1`, the Potency is 27.3 µM (active).

`Cc1ccc(C(=O)N(CCCN)C(c2oc3cc(Cl)ccc3c(=O)c2Cc2ccccc2)C(C)C)cc1` (centres undefined): the Potency is 27.3 µM (active).

For `NC(=O)Nc1cc(-c2cccc(F)c2)sc1C(=O)NC1CCCNC1` (centres undefined), the Potency was 2.17 µM (active).

With `CC[C@@]1(O)C(=O)OCc2c1cc1n(c2=O)Cc2cc3c(CN(C)C)c(O)ccc3nc2-1`, the Potency is 1.09 µM (active).

Regarding `O=C(CCCCCCC(=O)Nc1ccccc1)NO`, the Potency is 12.2 µM (active).

On to `C#C[C@]1(O)CC[C@H]2[C@@H]3CCC4=CC(=O)CC[C@@H]4[C@H]3CC[C@@]21CC`, for which the “activity change, negative = viability loss” value was -2.14% (inactive).

Turning to `COc1cc2nccc(Oc3ccc(NC(=O)Nc4cc(C)on4)c(Cl)c3)c2cc1OC`, the Potency was 27.3 µM (active).

As to `Cc1nc(Nc2n[nH]c3c2CN(C(=O)NC(CN(C)C)c2ccccc2)C3(C)C)c2sccc2n1` (centres undefined), the Potency was 3.06 µM (active).

On to `OCc1ccc(-c2ccc(-c3ccc(CO)s3)o2)s1`, for which the “activity change, negative = viability loss” value was -4.01% [at 19.5 µM] (inactive).

Take `CN1CCCC(n2nc(Cc3ccc(Cl)cc3)c3ccccc3c2=O)CC1` (centres undefined): the “activity change, negative = viability loss” value was -7.16% (inactive).

As to `Cn1cc(-c2ccc3ncc(Cc4ccc5ncccc5c4)n3n2)cn1`, the “activity change, negative = viability loss” value is 11.8% (inactive).

Turning to `CC(=O)OC12COC1CC(O)C1(C)C(=O)C(O)C3=C(C)C(OC(=O)C(O)C(NC(=O)OC(C)(C)C)c4ccccc4)CC(O)(C(OC(=O)c4ccccc4)C21)C3(C)C` (centres undefined), the “activity change, negative = viability loss” value was 9.99% (inactive).

`CNC(=O)c1nn(C)c2c1C(C)(C)Cc1cnc(Nc3ccc(N4CCN(C)CC4)cc3)nc1-2`: the Potency was 10.9 µM (active).

On to `Cc1nc(N)ncc1-c1nc(N2CCOCC2)c2sc(C(C)(C)O)cc2n1`, for which the Potency is 0.769 µM (active).

On to `CC(Oc1ccc2[nH]nc(/C=C/c3cnn(CCO)c3)c2c1)c1c(Cl)cncc1Cl` (centres undefined), for which the Potency is 5.44 µM (active).
